19 compounds from PubChem BioAssay (NCATS) can be followed below.

Results filed as inconclusive are left out. Activity calls are given as the source filed them. The call rests on the fitted dose curve; in most records, active means well fitted inhibition curve with a large enough effect; inconclusive means small, poorly fitted or top-dose-only effect; inactive means flat fitted curve, though single readings scatter.

This assay deals with CRL-7250. Nature of the assay: qHTS assay to identify novel small-molecules to repurpose for Merkel cell carcinoma treatment (AID 1296009). Further: nearly all actives have a fitted effect of over 60% in size. The settings on record: MCC and control cell lines, CellTiter-Glo viability, 72 h; at 44.8 µM (top of the series) unless noted. The procedure, abridged: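 After compound transfer in DMSO, plates were kept 72 hr at 37 degree celsius. Luminescent ATP signal from CellTiter-Glo served as viability measure, normalized against DMSO and no-cell controls.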
(In general: In qHTS, concentration-response curves come from the screen itself.)
With `CCC(=O)O[C@]1(C(=O)SCF)[C@H](C)C[C@H]2[C@@H]3C[C@H](F)C4=CC(=O)C=C[C@]4(C)[C@@]3(F)[C@@H](O)C[C@@]21C`, the compound was called inactive.

In the case of `CCCC(=O)OC[C@@H](OC(=O)CCC)[C@@H](OC(=O)CCC)[C@H](Cn1c2nc(=O)[nH]c(=O)c-2nc2cc(C)c(C)cc21)OC(=O)CCC`, the compound was called inactive.

In the case of `Cc1cc(O)c(C)c(C)c1O`, the outcome was inactive.

As to `CCOC(=O)[C@H](CCc1ccccc1)N[C@@H](C)C(=O)N1C(=O)N(C)C[C@H]1C(=O)O`, the result was inactive.

With `CNC(=O)CN(CCN(CCN(CC(=O)[O-])CC(=O)NC)CC(=O)[O-])CC(=O)[O-].O.[Gd+3]`, the compound was called inactive.

For `CC1(C)OC[C@@H](COC(=O)CCc2ccc(OC[C@@H](O)CNCCNC(=O)N3CCOCC3)cc2)O1`, the outcome was inactive.

In the case of `CC(=O)NC(Cc1ccccc1)C(=O)O` (centres undefined), the outcome is “inactive [at 92 µM]”.

As for `CC(=O)[C@H]1CC[C@H]2[C@@H]3CC=C4C[C@@H](O)CC[C@]4(C)[C@H]3CC[C@]12C`, the compound was classed as inactive.

On to `COc1ccc2c(c1)c(CC(=O)O)c(C)n2C(=O)c1ccc(Cl)cc1`, for which the outcome was inactive.

Take `C[C@@H](C1=C(CCN(C)C)Cc2ccccc21)c1ccccn1`: the compound was called inactive.

For the compound `COc1ccccc1N1CCN(CCCNc2cc(=O)n(C)c(=O)n2C)CC1`, the call was inactive.

`CCOC(=O)c1ccc(OC(=O)CCCCCN=C(N)N)cc1`: the compound was called inactive.

As to `CCCCC(=O)O[C@]1(C(=O)CO)CC[C@H]2[C@@H]3CCC4=CC(=O)CC[C@]4(C)[C@H]3[C@@H](O)C[C@@]21C`, the call was inactive.

Consider `O=C(O)COC(=O)Cc1ccccc1Nc1c(Cl)cccc1Cl`, for which the compound was called inactive.

As to `CCC(=O)O[C@]1(C(=O)CCl)[C@@H](C)C[C@H]2[C@@H]3CCC4=CC(=O)C=C[C@]4(C)[C@@]3(F)[C@@H](O)C[C@@]21C`, the outcome was inactive.

On to `CC[N+](CC)(CC)CCOC(=O)C(C1CCCC1)C1CCCC1`, for which the call was inactive.

With `CO[C@@H]1[C@@H](O[C@@H]2O[C@H](C)[C@@H](O[C@H]3C[C@@](C)(O)[C@@H](O)[C@H](C)O3)[C@H](N(C)C)[C@H]2O)[C@@H](CC=O)C[C@@H](C)[C@@H](O[C@@H]2CC[C@H](N(C)C)[C@@H](C)O2)/C=C/C=C/C[C@@H](C)OC(=O)C[C@H]1OC(C)=O`, the call was inactive.

For the compound `O=C(NCC1CN(c2ccc(N3CCOCC3=O)cc2)C(=O)O1)c1ccc(Cl)s1` (centres undefined), the compound was classed as inactive.

With `COc1ccc2[nH]c(S(=O)Cc3ncc(C)c(OC)c3C)nc2n1` (centres undefined), the compound was called inactive.
